About 5,100 (32%) of roughly 16,000 compounds were called active. Not shown: some 25% with an inconclusive outcome. The list shows a part of the results. Values without a mark were called inactive. Calls come from the whole dose curve; as a rule, active = well fitted curve in the direction sought with a large enough effect; inconclusive = small, poorly fitted or top-dose-only effect, or effect the other way; inactive = no such curve, though single readings can be large or run the other way.
Biological target: Cytochrome P450 3A4 (Homo sapiens) (UniProt P08684)
Experiment: Cytochrome panel assay with activity outcomes
Settings: recombinant CYP, pro-luciferin dealkylation, luminescence, p450-cyp3a4; series mostly up to 57.1 µM
% is set by controls: 0 for no effect and ±100 for the full control effect.

Sequence of Cytochrome P450 3A4 (Homo sapiens) (P08684 whole entry, looked up): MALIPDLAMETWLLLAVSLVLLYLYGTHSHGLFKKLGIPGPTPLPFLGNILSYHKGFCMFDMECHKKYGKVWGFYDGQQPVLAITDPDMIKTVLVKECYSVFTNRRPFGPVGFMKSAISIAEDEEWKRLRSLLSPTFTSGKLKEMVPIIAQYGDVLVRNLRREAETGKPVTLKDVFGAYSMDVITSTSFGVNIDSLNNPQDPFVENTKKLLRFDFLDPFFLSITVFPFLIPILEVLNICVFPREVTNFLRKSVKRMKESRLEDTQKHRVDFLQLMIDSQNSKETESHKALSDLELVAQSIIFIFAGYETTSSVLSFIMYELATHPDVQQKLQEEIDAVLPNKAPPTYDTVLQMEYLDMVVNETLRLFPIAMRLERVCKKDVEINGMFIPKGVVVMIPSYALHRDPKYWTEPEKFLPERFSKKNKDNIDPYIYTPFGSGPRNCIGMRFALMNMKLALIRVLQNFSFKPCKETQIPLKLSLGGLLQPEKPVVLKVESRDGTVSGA

Compound	activity, negative = inhibition	AC50
CC(C)[C@H](Sc1nc(N)nc2nc[nH]c12)C(=O)O	-2.83% [at 11.4 µM]	
COc1ccc(CC(=O)Nc2cccc(/C(C)=N/NC(=O)c3cccc([N+](=O)[O-])c3)c2)cc1		2 µM (active)
N[C@H](C(=O)O)[C@@H]1C[C@@H]1C(=O)O		inactive
O=C(O)c1ccccc1-c1ccccc1C(=O)Nc1ccc2c(c1)Cc1ccccc1-2	-22.9% [at 11.4 µM]	
O=C(O)CCC(O)=C1S(=O)(=O)OCCOS1(=O)=O	2.08% [at 11.4 µM]	
N[C@@H](Cn1cc(F)c(=O)[nH]c1=O)C(=O)O		inactive
Cc1cc(NC(=O)CN2C(=O)NC(C)(c3ccc(OC(F)F)cc3)C2=O)no1 (configuration not stated)		inactive
O=C(O)c1ccc(CSc2nc3ccccc3o2)cc1		inactive
Cc1ccc(NC(=O)NNC(=O)Cn2nc(-c3ccccc3)c(-c3ccccc3)c(C#N)c2=O)cc1	26.4% [at 0.457 µM]	
O=C(Nc1cccc(F)c1)N1CCCC2(CCNCC2)C1		15.8 µM (active)
Cn1c(=O)c2c(ncn2CCO)n(C)c1=O	-5.85% [at 25.6 µM]	
CCOC(=O)C1(S(=O)(=O)c2ccccc2)CCN(Cc2ccccc2)CC1		5.01 µM (active)
COc1ccc(-c2cc(C(F)(F)F)n3nc(C(=O)N4CCCCC4)cc3n2)cc1		14.1 µM (active)
Cc1ccc(-c2cc(C(=O)NN=C3CCCC3)c3ccccc3n2)cc1		7.94 µM (active)
CCN(C(=O)CSc1nc2cc(C(=O)OC)ccc2c(=O)n1Cc1ccco1)c1cccc(C)c1		inactive
CN(C(=O)Cn1nnc(-c2cccc(C(F)(F)F)c2)n1)C1CCCCC1		inactive
CS(=O)(=O)Nc1cccc(-c2cncnc2Nc2ccccc2)c1		0.501 µM (active)
CCCN1C(=O)C2(/C(=C(\O)c3ccc4c(c3)OCCO4)C(=O)C(=O)N2CCCOC)c2ccccc21 (configuration not stated)		inactive
CN1CCC(=C2c3ccccc3C=Cc3ccccc32)CC1		inactive
Cc1ccc(NS(=O)(=O)c2cc(C(=O)N3CCc4ccccc4C3)ccc2Cl)cc1		1.26 µM (active)
COC(=O)c1ccc(-n2cncn2)c(F)c1		7.94 µM (active)

Compound	activity, negative = inhibition	AC50
CCCSC1=C(C#N)C(c2cccnc2)C(C(=O)OCC)=C(c2ccccc2)N1 (configuration not stated)		11.2 µM (active)
O=c1cnc2cnc(OCc3ccccc3)nc2n1Cc1ccc(F)cc1		5.01 µM (active)
Cc1cc(=O)oc(C)c1C(=O)NCCCN1CCN(c2ccc(F)cc2)CC1		inactive
COc1ccc(C(=O)/C=C2/c3ccccc3CC(C)(C)N2C)cc1		7.08 µM (active)
CCn1c(C)c(C)c2cc(C(=O)Nc3cccc(Cl)c3)ccc21	10.3% [at 2.29 µM]	
CCOc1ccc(NCc2nnc(SCc3ccccc3Cl)n2-c2ccccc2)cc1		14.1 µM (active)
c1csc(CNc2nc(-c3ccoc3)nc3ccccc23)c1		7.94 µM (active)
CN(C)CCCO[C@H]1[C@H]([C@H](O)CO)O[C@H]2OC(C)(C)O[C@@H]21		inactive
O=C(Cc1ccc2c(c1)CCCC2)Nc1ccccc1Br		inactive
Cc1ccc(NC(=O)/C(=C\c2ccc([N+](=O)[O-])cc2)NC(=O)c2ccccc2)cc1		1.12 µM (active)
O=C(Nc1ccc2c(c1)Cc1ccccc1-2)[C@@H]1[C@H](C(=O)O)[C@]2(Cl)C(Cl)=C(Cl)[C@@]1(Cl)C2(Cl)Cl	-22% [at 11.4 µM]	
[N-]=[N+]=Nc1ccc(C(=O)CSC[C@@H](NC(=O)CC[C@@H](N)C(=O)O)C(=O)NCC(=O)O)cc1		inactive
COc1cccc(CNC(=O)C2CCN(S(=O)(=O)N3CCCCC3)CC2)c1		22.4 µM (active)
O=C(COc1ccc2ccccc2c1Br)NNC(=O)Nc1ccccc1		14.1 µM (active)
CC(=O)NNC(=O)CCC(=O)Nc1ccccc1	6.14% [at 2.29 µM]	
CC(C)c1ccc(/C=C2\C=C(c3ccc4ccccc4c3)OC2=O)cc1	-9.49% [at 11.4 µM]	
Cc1noc(C)c1-c1cncnc1N1CCN(C)CC1		12.6 µM (active)
COc1ccccc1OCc1ccc(C(=O)N(C)C)o1	4.32% [at 2.29 µM]	
CCCOc1ccc(C(=O)NNC(=S)NC(=O)CC)cc1	-8.65% [at 2.29 µM]	
Cc1ccc2oc(-c3cccc(NC(=S)NC(=O)/C=C/c4ccco4)c3)nc2c1		1 µM (active)
COc1ccccc1CCn1c(=O)c(-c2cccc(Cl)c2)nc2cncnc21		6.31 µM (active)

Compound	activity, negative = inhibition	AC50
CC(C)C[C@H](NC(=O)[C@@H](O)[C@H](N)Cc1ccccc1)C(=O)O		inactive
O=C(c1ccco1)N1CCC2(CC1)CN(Cc1cc(C(F)(F)F)cc(C(F)(F)F)c1)C2		inactive
O=C(NNC(=O)c1cccnc1)Nc1cccc2ccccc12	14.6% [at 0.457 µM]	
Cc1ccc(-c2nnc(-c3ccccc3S(=O)(=O)Cc3ccc(Cl)cc3)o2)cc1		3.98 µM (active)
CN(C)C(=O)c1ccc(-c2ccc3ncnc(N4CCNCC4)c3c2)cc1		inactive
Clc1ccc(SCc2cc(-c3ccccc3)no2)cc1		inactive
COc1ccccc1CNC(=O)c1cc2c(C)nn(Cc3ccc(F)cc3)c2s1		2.82 µM (active)
O=C(Oc1ccccc1)N1CCC2(CC1)CCN(c1ccncc1)CC2		inactive
CCOC(=O)c1ccccc1Oc1c(F)c(F)nc(NCCO)c1F		inactive
Cc1ccc(S(=O)(=O)N(CC(=O)N/N=C/c2ccc(F)cc2)c2cccc3cccnc23)cc1		1.26 µM (active)
CCn1c2ccccc2c2cc(/C=N/n3cn[nH]c3=S)ccc21		7.08 µM (active)
COc1ccc(OCC(=O)NNC(=O)c2ccc(-c3ccccc3)cc2)cc1		inactive
O=C(O)CCCSc1nc2ccccc2s1	-9.94% [at 11.4 µM]	
CN(C)c1ccc(-c2cc(NCc3cccnc3)ncn2)cc1		3.16 µM (active)
O=C1NC(=O)C(c2ccccc2)(c2ccccc2)N1		inactive
CN(C)S(=O)(=O)Oc1ccsc1C(=O)Nc1cccc(Cl)c1		10 µM (active)
O=C(O)/C=C/C(=O)Nc1ccccc1-c1ccccc1		inactive
FC(F)(F)c1nc(N2CCCC2)ncc1-c1nnnn1-c1ccccc1	21% [at 2.29 µM]	
C=CCSc1nc(Oc2ccccc2)c2sccc2n1		10 µM (active)
CC(=O)Nc1c(I)c(C(=O)N[C@H]2[C@@H](O)[C@H](O)[C@H](CO)O[C@@H]2O)c(I)c(N(C)C(C)=O)c1I		inactive

Source: PubChem BioAssay AID1851 (National Center for Advancing Translational Sciences (NCATS), 2009)
